From PubChem BioAssay
PI5P4Ka inh: blocks human PI5P4K alpha kinase activity; 330,000 compounds, 1.2% hits; max response, %; PI5P4Kalpha enzyme, ADP-Glo luminescence, 60 min; hits give low values; P48426; active = max response of -50% or lower; inconclusive = between -30% and -50%; inactive = -30% or higher; also: value at the top dose of about 77 µM; % is scaled to controls: 0 for no effect and ±100 for the full control effect
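qHTS, 1536-well: enzyme/substrate mix, compound by pin tool, 5 microM ATP final; RT 60 min; ADP-Glo reagents 1 (45 min) then 2 (30 min); luminescence.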
Pol iota inh: inhibitors of human DNA polymerase iota; Pol iota fluorescent replication assay, 10 min; 390,000 compounds, 1% hits; AID 588590; Potency, µM (series often up to 115 µM), for inactives: at the top dose activity, negative = inhibition, hits mostly inhibitors; Q9UNA4; also: potency is read from the fitted curve at half-maximal effect
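Fluorescent replication assay read twice, at 0 min and 10 min after adding 50 nM (final) substrate. Enzyme (10 nM) and compounds were first incubated 15 min at room temperature; enzyme-free buffer wells were negative controls.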
WRN inhibitor: inhibitors of human WRN helicase | WRN helicase unwinding, fluorescent forked duplex, kinetic | 360,000 compounds, 0.46% hits | Potency, µM (titrated, usually from 114 µM), for the others: top-dose activity change, negative = inhibition, hits mostly inhibitors | Q14191; also: potency is read from the fitted curve at half-maximal effect; % is scaled to controls: 0 for no effect and ±100 for the full control effect; nearly all actives have a fitted effect of over 55% in size
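Kinetic fluorescence helicase assay: unwinding of a quenched forked DNA duplex (100 nM final) with 2 mM ATP final raises red fluorescence (525/598 nm). Compounds sat 15 min at room temperature with 20 nM WRN beforehand.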
Pol beta inh-1: DNA polymerase beta (human) inhibition; P06746; Pol beta primer extension/strand displacement, fluorescence kinetic; Potency, µM (top dose mostly 114 µM), for inactives: at the top dose activity change, negative = inhibition, hits mostly inhibitors; 340,000 compounds, 1.3% hits; AID 485314; also: potency is read from the fitted curve at half-maximal effect; % is scaled to controls: 0 for no effect and ±100 for the full control effect
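Preincubation: enzyme (10 nM) with compound, 15 min, RT. Reaction: substrate added to 50 nM final. Reads: 0 and 10 min. Analysis: normalized, Hill fit.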
Pol eta inh: DNA polymerase eta (human) inhibition | Q9Y253 | recombinant Pol eta, fluorescent DNA replication assay | Potency, µM (series often up to 114 µM), for the others: at the highest dose activity change, negative = inhibition, actives largely listed as inhibitors | 390,000 compounds, 1.2% hits | AID 588591; also: potency is read from the fitted curve at half-maximal effect; % is scaled to controls: 0 for no effect and ±100 for the full control effect
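Pol eta at 10 nM preincubated with compounds 15 min at room temperature; reaction started with fluorescent substrate (50 nM final) and read kinetically at 0 and 10 min.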
POLK inh: DNA polymerase kappa (human) inhibition; Q9UBT6; purified Pol kappa, fluorescent DNA synthesis assay, 10 min; Potency, µM (highest dose often 107 µM), inactives show top-dose activity, negative = inhibition, hits mostly inhibitors; 400,000 compounds, 0.53% hits; AID 588579; also: potency is read from the fitted curve at half-maximal effect; % is scaled to controls: 0 for no effect and ±100 for the full control effect
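Fluorescent qHTS in 1536-well format: enzyme (10 nM) and compound sat 15 min at room temperature before 50 nM substrate (final) was added. Signal taken at 0 and 10 min; no-enzyme buffer wells were negative controls.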
Pol beta inh-2: Inhibitors of human DNA polymerase beta, hit validation; Pol beta primer extension/strand displacement, fluorescence kinetic; 250 compounds, 87% hits; Potency, µM, most hits filed as inhibitors; shares compounds with Pol beta inh-1; calls by dose curve; also: potency is read from the fitted curve at half-maximal effect
Klenow counter: Klenow polymerase inhibition, pol beta selectivity check; shares compounds with Pol beta inh-1; Klenow exo- polymerase counter-screen, fluorescent DNA substrate; activity change, negative = inhibition, % at 57.1 µM; 250 tested, under 10 active; AID 540300
HIV RT inh: inhibits HIV-1 reverse transcriptase in counter-screen | activity % (negative = inhibition, positive = activation), % at 57.1 µM | HIV-1 RT polymerase activity, counter-screen | shares compounds with Pol beta inh-1 | 250 tested, under 10 active
BAZ2B confirm: confirmation of human BAZ2B bromodomain inhibitors. shares compounds with POLK inh. AlphaScreen BAZ2B / biotin-H3K14Ac peptide displacement. Potency, µM, most hits filed as inhibitors. 25 compounds, 100% hits. AID 588809; calls by dose curve
BAZ2B bead ctr: AlphaScreen signal interference, BAZ2B hit counter-screen; shares compounds with POLK inh; AlphaScreen biotin-His6 peptide bead counterscreen, signal decrease; Potency, µM (top dose mostly 57.1 µM), without a hit: at the top dose activity change, negative = inhibition, actives largely listed as inhibitors; 25 tested, under 10 active;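 active = clear concentration-dependent signal drop in the bead assay lacking the target, so a primary-screen artifact; inconclusive = weak, partial or single-dose response; inactive = no response, so a real primary hit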
TbPGK inh: blocks T. brucei phosphoglycerate kinase; shares compounds with POLK inh; TbPGK coupled GAPDH assay, Kinase-Glo luminescence; Potency, µM (doses to about 57.5 µM), for inactives: at the highest dose activity change, negative = inhibition, most hits filed as inhibitors; 500 compounds, 79% hits; AID 686980; also: potency is read from the fitted curve at half-maximal effect; % is scaled to controls: 0 for no effect and ±100 for the full control effect; nearly all actives have a fitted effect of over 65% in size
Target sequence (P07378 whole entry, looked up): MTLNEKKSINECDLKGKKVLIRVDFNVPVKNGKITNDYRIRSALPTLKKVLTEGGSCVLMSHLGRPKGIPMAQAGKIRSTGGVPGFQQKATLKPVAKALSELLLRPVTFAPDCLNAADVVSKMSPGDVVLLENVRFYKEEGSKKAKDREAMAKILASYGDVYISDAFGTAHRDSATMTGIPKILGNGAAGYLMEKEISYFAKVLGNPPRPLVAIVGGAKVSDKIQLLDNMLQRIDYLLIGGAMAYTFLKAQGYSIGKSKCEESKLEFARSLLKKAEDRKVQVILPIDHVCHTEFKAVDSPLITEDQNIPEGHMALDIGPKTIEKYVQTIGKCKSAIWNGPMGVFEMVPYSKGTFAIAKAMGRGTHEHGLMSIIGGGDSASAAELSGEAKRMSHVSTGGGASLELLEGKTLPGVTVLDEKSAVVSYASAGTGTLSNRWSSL
POLI cherry-pick: Human Pol iota inhibitor confirmatory assay; AID 720496; shares compounds with POLK inh; Potency, µM, hits mostly inhibitors; 1,500 compounds, 77% hits; Pol iota primer extension, TAMRA/BHQ fluorescence; also: potency is read from the fitted curve at half-maximal effect
Active calls of the source: *; u = inconclusive; x = no result shown; ! = not active in a repeat; [ ] = dose if it differs, or a comment. This is a sample that favours compounds with a hit; in the whole collection about 2.8% have one here. Unless noted, calls follow the shape of the dose curve; as a rule, active = well fitted curve in the direction sought with a large enough effect; inconclusive = small, poorly fitted or top-dose-only effect, or another doubt; inactive = no such curve, though single readings can be large; an effect the other way counts as inactive or inconclusive.

SMILES | PI5P4Ka inh | Pol iota inh | WRN inhibitor | Pol beta inh-1 | Pol eta inh | POLK inh | TbPGK inh | others
Cn1c(O)c(C=Nc2ccc(Br)cc2)c(=O)n(C)c1=O | -2 | 108% | -20% | 36% | -2% | -12% | x
COc1cc(/C=C2/C(=O)NC(=O)N(c3ccc(C)cc3)C2=O)cc(OC)c1OC | -11 | 69% | u | -23% | -14% | -14% | x
CC(=O)O[C@H]1CC[C@H]2[C@@H]3CCC4=CC(=O)CCC4=C3C=C[C@]12C | x | x | x | x | x | 7%[19.4 µM] | x
O=c1cc(OCc2ccccc2)cc[nH]1 | -7 | 53% | 4% | x | -19% | 4% | x | BAZ2B confirm=2.2*;BAZ2B bead ctr=10µM*
CCN(CC)P(=O)(NC(=O)C(Cl)(Cl)Cl)N(CC)CC.[Cl-].[Cl-].[Cl-].[Nd+3] | -10 | u | u | u | u | 79µM* | u
COc1ccc(-c2ccc3n2Cc2cnnn2-c2ccccc2-3)cc1 | -4 | 29% | -1% | x | -16% | 7% | x
CN(C)[C@@H]1C(=O)C(C(N)=O)=C(O)[C@@]2(O)C(=O)C3=C(O)c4c(O)cccc4[C@@](C)(O)C3[C@H](O)C12 (some centres undefined) | -88*! | 13µM* | 40µM*! | x | 32µM*! | 8.9µM*! | x | POLI cherry-pick=u
CN1C(=O)NC(=O)/C(=C\c2ccc([N+](=O)[O-])o2)C1=O | -102* | 2.5µM* | 25µM* | 100µM* | 2.2µM* | 14µM* | 1.8µM*
CCN(CC)C(=O)c1ccc2c(c1)C1C=CCC1C(C(=O)O)N2 (centres undefined) | u | 13µM* | 45µM* | 35µM* | 4µM* | u | u
C=C(C)C(=O)Nc1cccc(C2=NOC3(C2)C[C@H](C(N)=O)N(C(=O)CC)C3)c1 (some centres undefined) | -17 | u | -6% | 3.5µM* | 11µM* | 79µM* | x | Pol beta inh-2=8.9*;Klenow counter=-17;HIV RT inh=1;BAZ2B confirm=7.1*;BAZ2B bead ctr=-3%
NCCCC[C@H](NC(=O)[C@H](Cc1ccccc1)NC(=O)[C@H](CCCN=C(N)N)NC(=O)[C@@H](N)Cc1ccc(O)cc1)C(N)=O | x | x | x | x | x | 6%[19.4 µM] | x
COc1cccc(CNC(=O)c2cccc(S(=O)(=O)N3CCN(C)CC3)c2)c1 | 3 | -18% | u | 35% | -11% | -1% | x
